Compound activity (PubChem)
Rows were chosen to be rich in hits. Some 1.1% of all compounds tested hit in one or more screens of this group.
OPRM1-OPRD1 inv – mu-delta opioid heterodimer inverse agonism. actives 0.21% (n = 340,000). inhibition, % at 9.3 µM. cell-based MOR-DOR heterodimer luminescence. P35372+P41143; in the data active means inhibition above about 22%, passing the limit was not always enough;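 further: 0% = cells with DMSO and 100% = wells without cells with DMSO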
Target sequence (P35372 whole entry, looked up): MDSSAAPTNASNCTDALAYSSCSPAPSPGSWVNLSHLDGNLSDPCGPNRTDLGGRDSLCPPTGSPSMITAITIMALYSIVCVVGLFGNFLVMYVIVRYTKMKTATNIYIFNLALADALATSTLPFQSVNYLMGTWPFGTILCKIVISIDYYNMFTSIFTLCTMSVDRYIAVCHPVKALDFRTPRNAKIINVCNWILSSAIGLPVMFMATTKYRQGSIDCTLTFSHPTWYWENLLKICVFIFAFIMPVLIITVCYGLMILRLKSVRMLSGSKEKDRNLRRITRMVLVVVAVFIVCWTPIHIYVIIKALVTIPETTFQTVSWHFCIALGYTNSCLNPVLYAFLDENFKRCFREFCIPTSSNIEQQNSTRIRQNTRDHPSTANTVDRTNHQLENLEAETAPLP
Target sequence (P41143 whole entry, looked up): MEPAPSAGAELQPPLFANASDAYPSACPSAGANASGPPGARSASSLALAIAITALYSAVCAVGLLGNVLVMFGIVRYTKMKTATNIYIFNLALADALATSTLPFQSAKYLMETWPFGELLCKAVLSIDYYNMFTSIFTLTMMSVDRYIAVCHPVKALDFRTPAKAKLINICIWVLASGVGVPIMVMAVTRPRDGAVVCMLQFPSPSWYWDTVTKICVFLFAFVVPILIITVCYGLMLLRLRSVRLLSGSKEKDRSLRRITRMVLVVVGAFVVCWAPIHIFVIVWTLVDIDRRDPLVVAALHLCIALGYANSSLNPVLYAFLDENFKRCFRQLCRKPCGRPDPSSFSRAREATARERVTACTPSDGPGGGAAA
HTR5A ag – activates human HTR5A in OPRM1-OPRD1 agonist counter-screen | HTR5A agonist assay, luminescence, cell-based | AID 504692 | actives 0.61% (n = 340,000) | activation, % at 9.3 µM; in the data active means activation mostly above about 9.5%, no sharp cut-off; inactive means mostly below about 7.6%;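 further: 0% = cells with vehicle only and 100% = reference agonist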
HTR5A inv ag – counter-screen for OPRM1-OPRD1 inverse agonists: human HTR5A inverse agonism. P47898. HTR5A cell line, luminescence. inhibition, % at 9.3 µM. actives 0.083% (n = 340,000). AID 504634; in the data active means inhibition mostly above about 23%, no sharp cut-off; inactive means mostly below about 18%;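 further: 0% = cells with DMSO and 100% = no-cell wells with DMSO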
MOR-DOR ag – OPRM1-OPRD1 heterodimerization agonism | AID 504326 | P35372+P41143 | activation, % at 9.3 µM | actives 0.3% (n = 340,000) | cells, luminescence; in the data active means activation above about 18%;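 further: 0% = vehicle-treated cells and 100% = reference agonist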
* = called active by the depositor; i = inactive.

SMILES | OPRM1-OPRD1 inv | HTR5A ag | HTR5A inv ag | MOR-DOR ag
S=c1nc2ccccc2c2nc(-c3ccccc3)[nH]n12 | 5 | 9.2* | -6 | -1
O=C(CSc1ccccn1)Nc1ccc2[nH]c(=O)[nH]c2c1 | 4 | 0 | 1 | -1
COc1ccc(NC(=O)CSc2nnc(NC(=O)c3ccccc3C(=O)O)s2)cc1 | 2 | 2 | -30 | 0
O=C(C1=C(O)C(=O)N(CCN2CCOCC2)C1c1ccc(F)cc1)c1cc2ccccc2o1 (configuration not stated) | 10 | 1 | -3 | -2
Cc1noc(C)c1COC(=O)c1ccc2c(c1)S(=O)(=O)c1ccccc1C2=O | -39 | 10* | -34 | 7
Cc1cccn2c(=O)c(/C=C(\C#N)C(N)=O)c(N3CCN(Cc4ccc5c(c4)OCO5)CC3)nc12 | 5 | 11* | -40 | -1
CCc1ccccc1S(=O)(=O)Cc1ccc(C(=O)NC(C)C)o1 | 14 | 13* | -35 | -3
CC1CC(C)(C)CC2(C1)NC(=O)N(CC(=O)N1CCN(Cc3ccc(C#N)cc3)CC1)C2=O (configuration not stated) | 10 | 2 | -1 | -2
CN1CCN(Cc2nc3ccccc3c(=O)n2Cc2nc(-c3ccccc3F)cs2)CC1 | -20 | 10 | -34 | 4
COc1ccc(/C=C/C(=O)OCC(=O)NCCNC(=O)COC(=O)/C=C/c2ccc(OC)cc2)cc1 | -8 | 12* | -44 | 1
Cc1nc(C)c(C(=O)NNS(=O)(=O)c2ccccc2)s1 | 7 | 10* | -28 | -1
COc1ccc2[nH]cc(CCNC(=O)c3ccc4ccccc4n3)c2c1 | 4 | 14* | -52 | -1
Cc1ccc2[nH]cc(CCNS(=O)(=O)c3ccc(F)cc3)c2c1 | -1 | 3 | 3 | 0
CCOCCn1c(SCc2ccc(C)cc2)nc2c1c(=O)[nH]c(=O)n2C | 0 | 13* | -32 | 0
CCOC(=O)CNC(=O)CSc1nc(N(C)C)nc(N2CCOCC2)n1 | -13 | 11* | -11 | 3
O=C(COC(=O)Cc1ccc(Cl)cc1)NC1CCCC1 | 9 | -2 | 4 | -2
O=C(CCl)N=c1sccn1Cc1ccccc1Cl | -330 | 85* | -252 | 66*
O=C1C(=C(I)I)c2ccccc2-c2ccccc21 | -202 | 9 | -35 | 41*
CCOc1ccccc1NS(=O)(=O)c1ccc(OC)c(OC)c1 | 2 | -1 | 15 | 0
Cc1cc(-n2c(SCC(=O)NCc3cccs3)nc3n[nH]c(C)c3c2=N)ccc1Cl | -12 | 12* | -23 | 2
CCc1nnc(NC(=O)c2nc(S(=O)(=O)Cc3cccc(C)c3)ncc2Cl)s1 | -6 | 9.1* | -34 | 1
Cc1cc(=O)oc2cc(OC(C(=O)O)c3ccccc3)ccc12 (configuration not stated) | 4 | 11* | -41 | -1
CCOc1ccc(CC(=O)Nc2sc(Cc3ccccc3)cc2C(N)=O)cc1OCC | -14 | 9.6* | -49 | 2
Cc1cc(-n2c(SCC(=O)NCCC3=CCCCC3)nc3n[nH]c(C)c3c2=N)ccc1Cl | -151 | 31* | -47 | 29*
O/C(=C\c1nc2ccccc2nc1/C=C(\O)c1ccccc1)c1ccccc1 | 71* | -9 | 4 | -14
SMILES | OPRM1-OPRD1 inv | HTR5A ag | HTR5A inv ag | MOR-DOR ag
CCN(C(=O)CSc1nnc(-c2ccc(F)cc2)n1C)C1CCS(=O)(=O)C1 (configuration not stated) | 19 | 3 | -12 | -4
COc1ccc(N2CC(C(=O)Nc3cccc(OC(C)C)c3)CC2=O)cc1 (configuration not stated) | 5 | -1 | 3 | -1
CCS(=O)(=O)C1=NN2C(=N)/C(=C\c3ccc(SCc4ccco4)o3)C(=O)N=C2S1 | -67 | 13* | 1 | 9
COc1ccc(NC(=O)CC(C)n2ccnc2)cc1 (configuration not stated) | 13 | 1 | -4 | -3
O=C1CC(N2CCN(S(=O)(=O)c3ccccc3F)CC2)C(=O)N1c1ccc(F)cc1F (configuration not stated) | 17 | -1 | 4 | -3
CNC(=S)N(Cc1cc2cc(OC)c(OC)cc2[nH]c1=O)C1CCCC1 | 5 | 13* | 21 | -1
COc1cccc(N(C(=O)CCl)C(C(=O)NCCc2ccccc2)c2cccs2)c1 (configuration not stated) | -362 | 61* | -75 | 68*
CC(C)c1ccc(S(=O)(=O)/N=C2/C=C(Sc3ncn[nH]3)C(=O)c3ccccc32)cc1 | -127 | 3 | 19 | 25*
Cc1ccc(NC(=O)COc2cccc3c2OC(C)(C)C3)c(O)c1 | 10 | 13* | -45 | -3
COc1ccc(-n2nnnc2SCC(=O)c2cccc(OC)c2)cc1 | 1 | -1 | 14 | 0
Cc1cccc(NC(=O)c2cc(NC(=O)c3ccco3)ccc2N2CCCCC2)c1 | 9 | 2 | -19 | -2
Cc1cc(C)n2nc(NCc3cccc(Br)c3)nc2n1 | -3 | 12* | -36 | 1
CC1CC(=O)C(C(C2=C(O)CC(C)CC2=O)c2ccccc2)=C(O)C1 (configuration not stated) | -1 | 9.3* | -38 | 0
CCOC(=O)C1=C(COC(=O)c2ccc(Br)c(S(=O)(=O)N3CCOCC3)c2)NC(=O)NC1C (configuration not stated) | 11 | -5 | -12 | -3
O=C(COC(=O)Cc1ccccc1F)NC(=O)NC1CCCC1 | 13 | 12* | -15 | -3
O=c1oc2ccccc2n1Cc1cccc(C(F)(F)F)c1 | -6 | 8 | -20 | 1
COc1cccc(NC(=O)C2Cc3ccccc3CN2C(=O)c2ccco2)c1 (configuration not stated) | -1 | 1 | -5 | 0
CN(CC(=O)Nc1ccc(F)cc1)C(=O)CN1C(=O)c2cccc([N+](=O)[O-])c2C1=O | 6 | -1 | -4 | -1
CNC[C@@H](Cc1ccccc1)NC[C@@H](CC1CCCCC1)NCCCc1ccccc1 | -126 | 20* | -50 | 23*
CCCc1ccc2oc(C(=O)N3CCN(c4cnccn4)CC3)c(C)c2c1 | -16 | 13* | -33 | 3
CCCNC(=O)Cn1c(=O)oc2cc(S(=O)(=O)N3CC(C)CC(C)C3)ccc21 (configuration not stated) | 8 | 11* | -41 | -2
Cc1ccc2nc(/C(C#N)=C\c3ccc([N+](=O)[O-])o3)[nH]c2c1 | i | 105* | -182 | 575*
Fc1ccc(-n2cc(-c3ccccc3)c3c(NN4CCOCC4)ncnc32)cc1 | 34* | -17 | 46* | -6
Cc1ccccc1CNC(=O)CN(c1ccccc1Cl)S(C)(=O)=O | 17 | 1 | -3 | -4
CCc1cccc(C)c1NC(=O)CCCN1C(=O)CN(C)C1=O | 4 | 10 | 10 | -1
CCOC(=O)C1CCN(C(=O)C2CCN(C(=O)c3ccc([N+](=O)[O-])cc3)CC2)CC1 | 26 | 6 | -13 | -5
O=C(Nc1ccccc1)/C(=C/c1cccc(Br)c1)NC(=O)c1ccco1 | 12 | -6 | 14 | -2
CC(=O)C1=C(O)C(=O)N(CCc2ccccc2)C1c1ccccc1[N+](=O)[O-] (configuration not stated) | 2 | 2 | -6 | 0
